Sampled rows, rich in hits. Any-hit rate of the full collection: about 1.5%.
EBV gp42 block = inhibitors of Epstein-Barr virus glycoprotein 42; Fluorescence polarization binding assay, mP read-out; inhibition, % (tested at 21.74 µM); 220,000 tested, 0.42% active; Q1HVG2; in the data active = inhibition above about 50%
MEX-5 binding = C. elegans MEX-5 TCR-2 RNA binding activity | Q9XUB2 | MEX-5/FITC-TCR2 RNA binding, fluorescence polarization; hits give low values | activity score (negative = inhibition of binding), % at 10 µM | 300,000 tested, 0.38% active | AID 1832;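 active = inhibition past about -25% in most replicates, and total fluorescence under double the plate's negative control median, limit read from the data; inconclusive = replicates evenly split on the limit, or fluorescence at least double controls; inactive = too little inhibition in most replicates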;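 note: 0% = DMSO and -100% = 5 µM competing unlabeled TCR2 RNA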
MCL1 BIM primary = inhibitors of human MCL1 binding to BIM-BH3 peptide. Q07820. GST-MCL1 / FITC-Bim-BH3 fluorescence polarization. inhibition, % at 10.9 µM. 320,000 tested, 0.68% active. AID 2057;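 active = inhibition above the mean inhibition of all tested compounds plus 3 SD, set per campaign, cut at about 40% in these data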;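 note: 0% = DMSO wells and 100% = unlabeled Bim-BH3 peptide control; higher means more loss of mP so more displacement of Bim peptide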
GLD-1 TGE inh = GLD-1-TGE RNA interaction inhibition (C. elegans); Q17339; purified GLD-1 + fluorescein TGE RNA, fluorescence polarization; inhibition, % at 5.96 µM; 320,000 tested, 0.44% active; AID 2280;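 active = percent inhibition above a per-plate cutoff, the plate mean of test compounds plus 3 SD, cut at about 30% in these data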;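 note: 0% = DMSO wells with GLD-1 and probe and 100% = wells lacking GLD-1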
Target sequence (Q17339 whole entry, looked up): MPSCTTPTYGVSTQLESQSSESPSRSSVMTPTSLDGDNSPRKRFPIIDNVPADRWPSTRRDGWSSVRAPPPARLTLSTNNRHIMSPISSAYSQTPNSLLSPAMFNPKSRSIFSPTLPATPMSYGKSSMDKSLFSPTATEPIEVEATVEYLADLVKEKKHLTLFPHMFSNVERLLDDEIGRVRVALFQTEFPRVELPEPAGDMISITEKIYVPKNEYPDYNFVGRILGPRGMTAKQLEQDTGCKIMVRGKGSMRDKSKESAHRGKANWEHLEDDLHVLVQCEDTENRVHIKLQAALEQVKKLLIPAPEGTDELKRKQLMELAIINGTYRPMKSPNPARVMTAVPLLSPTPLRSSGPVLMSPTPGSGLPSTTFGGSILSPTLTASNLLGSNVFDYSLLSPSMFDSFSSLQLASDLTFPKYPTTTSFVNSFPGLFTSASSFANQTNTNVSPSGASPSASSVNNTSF
E coli Lon inh = inhibitors of E. coli Lon protease | inhibition, % at 7.94 µM | purified E. coli Lon protease, fluorescence polarization | 360,000 tested, 0.42% active | P0A9M0; in the data active = inhibition above about 13%, passing the limit was not always enough;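 note: 0% = enzyme with probe and DMSO and 100% = no enzyme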
BCLXL inh = blocks human Bcl-xL binding to Bim BH3 peptide | inhibition, % at 10.9 µM | GST-Bcl-xL / FITC-Bim BH3 peptide fluorescence polarization | 320,000 tested, 0.7% active | Q07817;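 active = inhibition above the mean of all tested compounds plus 3 SD, cutoff set per campaign, cut at about 30% in these data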;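 note: 0% = DMSO wells and 100% = unlabeled Bim-BH3 peptide competitor; inhibitors lower millipolarization by displacing the labeled peptide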
Target sequence (Q07817 whole entry, looked up): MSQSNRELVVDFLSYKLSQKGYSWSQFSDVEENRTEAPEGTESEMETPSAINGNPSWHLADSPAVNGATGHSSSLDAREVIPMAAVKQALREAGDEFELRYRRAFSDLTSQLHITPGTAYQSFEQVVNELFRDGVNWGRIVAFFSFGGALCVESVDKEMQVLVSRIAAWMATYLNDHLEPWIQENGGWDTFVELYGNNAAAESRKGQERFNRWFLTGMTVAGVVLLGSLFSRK
Numbers without * were called inactive; ? = inconclusive; nt = no result given.

SMILES	EBV gp42 block	MEX-5 binding	MCL1 BIM primary	GLD-1 TGE inh	E coli Lon inh	BCLXL inh
c1ccc(-c2ccnc3nc(N4CCN(c5ccccc5)CC4)nn23)cc1	71.7*	-10.1	0.1	3.4	-8.1	1.9
CCOC(=O)Cn1c(=O)oc2cc(S(=O)(=O)NCc3ccccn3)ccc21	-16.6	3.1	-2.4	2.5	25.9*	-1.0
O=C(NNc1ccccn1)C(=O)NNS(=O)(=O)c1ccc(F)cc1	-6.1	-31.0*	-1.4	-5.0	-5.3	-1.1
CCOC(=O)N1CCC(N(C(=O)Nc2ccc(Cl)c(Cl)c2)C(C)CC)CC1 (stereo not given)	-11.4	1.7	13.4	3.3	-5.9	5.4
O=C1/C(=C/c2cccs2)SC(=S)N1NS(=O)(=O)c1ccccc1	-8.3	-6.0	11.4	-11.3	6.0	6.4
COc1ccc(Nc2ncnc3nc[nH]c23)cc1OC	-7.7	-33.2*	-0.5	1.1	-10.6	-1.2
Cc1cc2c(n1-c1ccc(C(=O)O)cc1)CCCCC2	nt	-62.3*	nt	nt	nt	nt
COc1ccc(S(=O)(=O)N(C)[C@H]2C[C@H]3c4cc(-c5ccccc5)ccc4CCN3C(=O)[C@H]2[C@H](C)O)cc1	nt	nt	nt	nt	-0.7	nt
O=C(Nc1ccccc1Cl)C1CCN(Cc2cnn(-c3ccccc3)c2-n2cccc2)CC1	-0.1	4.3	4.1	-3.7	-4.9	3.6
CN(C)CCCn1c(=O)n(CCc2ccccc2)c(=O)c2c3c(sc21)CCCCC3	-12.8	0.2	37.8	21.4	-4.2	56.1*
O=C(Nc1ccc(Cl)cc1)Nc1cccc2nsnc12	-0.1	-5.3	5.5	4.4	2.1	47.7*
CCOc1ccc(Cc2c(C)[nH]c3ccc(C(=O)O)cc3c2=S)cc1	nt	-4.9	30.8	21.1	2.6	31.2*
COc1ccc(C2C(C(=O)c3ccco3)=C(O)C(=O)N2c2nnc(C)s2)cc1OC (stereo not given)	nt	-11.9	43.3*	18.8	5.1	44.9*
O=C(NNc1ccc([N+](=O)[O-])cc1)Nc1ccccc1	nt	0.2	5.9	3.1	3.2	3.4
CC(=O)Oc1cc2c3c(c1)/C(=C1/SC(=S)NC1=O)C(=O)N3C(C)(C)C=C2C	8.9	1.4	9.6	9.1	2.5	50.2*
COC(=O)c1ccc(CN2CCC(CO)(Cc3ccccc3Cl)CC2)cc1	-5.9	3.7	-6.8	-8.0	-7.4	4.0
CCOc1cccc(C2C(C(=O)c3ccc(C)o3)=C(O)C(=O)N2c2nnc(C)s2)c1 (stereo not given)	nt	nt	nt	nt	-2.9	nt
N#C/C(=C/c1ccco1)c1nc2ccccc2s1	-7.5	-3.7	5.5	10.6	0.7	32.7*
Cc1ccc(/C=c2/sc3nnc(-c4ccccc4Cl)n3c2=O)o1	-15.2	0.0	10.6	2.4	-15.3	9.9
CCCCn1c(-c2ccccc2C)nc2cc3[nH]c(=O)c(C(C)C)nc3cc21	nt	0.4	32.1	6.7	-1.6	30.4*
COc1ccc(-n2c(O)c(/C=N/NS(=O)(=O)c3ccc(C)c([N+](=O)[O-])c3)c3ccccc3c2=O)cc1OC	-34.6	6.5	-95.7	-33.1	-165.6	40.9*
CC(=O)CSc1nc2cc3c(cc2cc1C#N)OCCO3	23.1	-12.8	41.8*	-13.8	-13.3	34.1*
CCOC(=O)C1CCN(C(=O)c2ccc3c(c2)NC(=O)/C(=C/c2ccccc2)S3)CC1	nt	-6.8	4.9	-1.2	-5.8	10.6
O=C(NCc1ccccc1)C(c1ccco1)N(C(=O)c1ccccn1)c1ccc(F)cc1 (stereo not given)	-14.5	0.1	3.3	1.3	-5.7	4.1
COC(=O)c1ccc2c(c1)NC(=O)C(N1CCCC1)S2 (stereo not given)	-13.9	0.1	-11.8	-5.3	-17.6	-1.8
SMILES	EBV gp42 block	MEX-5 binding	MCL1 BIM primary	GLD-1 TGE inh	E coli Lon inh	BCLXL inh
CN1CCN(S(=O)(=O)c2ccc(NC(=O)c3cccc(S(=O)(=O)N4CCCC4)c3)cc2)CC1	-16.5	1.8	-6.8	-2.5	-5.1	0.1
O=C(NCc1cccc(F)c1)c1cccc2c1C(=O)c1ccc(N3CCC(Cc4ccccc4)CC3)cc1S2(=O)=O	nt	nt	nt	136.6*	38.8*	nt
O=C1c2cccc3c([N+](=O)[O-])ccc(c23)C(=O)N1c1nccs1	18.0	-1.4	28.1	25.0	12.6	31.4*
CC(C)Cc1nnc(NC(=O)CCC(=O)N2CC(C)CC(C)C2)s1 (stereo not given)	nt	-27.0*	7.3	2.2	2.9	0.7
CC(C)NC(=S)NN=C1CCC(c2ccccc2)CC1 (stereo not given)	-8.7	2.0	7.7	-3.5	-4.9	3.6
O=C(O[C@@H]1Cc2c(O)cc(O)cc2O[C@@H]1c1cc(O)c(O)c(O)c1)c1cc(O)c(O)c(O)c1	0.7	-84.0*	nt	nt	nt	nt
CN1CCc2c(sc(N)c2C(=O)O)C1	8.8	-8.6	29.1	12.6	-1.5	30.9*
COC/C=C/C1=CC2=CC(=O)C(C)(OC(=O)c3cnc4ccccc4n3)C(=O)C2=CN1c1ccc(OC)cc1 (stereo not given)	nt	-3.7	13.5	6.7	-7.3	11.6
Cc1ccc(-c2nc(-c3ccncc3)no2)cc1Cl	nt	0.2	2.6	-2.9	6.9	0.8
COc1ccc(C(=O)NC2CCSc3ccccc32)cc1F (stereo not given)	nt	4.7	-5.5	5.7	1.2	3.7
Cc1ccc(S(=O)(=O)NNC(=S)NC(=O)c2ccc([N+](=O)[O-])cc2)cc1	-6.5	-30.7*	17.0	0.5	4.7	14.6
COc1ccc(C2C(C#N)=C(N)OC3=C2C(=O)CC(C)(C)C3)cc1 (stereo not given)	-6.9	0.4	-2.8	5.9	-4.0	51.4*
Cc1ccccc1CO/N=C/c1[nH]ncc1Br	-4.7	1.3	2.2	-1.9	23.0	0.2
O=C(COC(=O)/C=C/c1cccc(Cl)c1)Nc1c(F)cccc1F	nt	nt	nt	3.1	-7.3	nt
CC[C@H](C)/C=C/C1=CC2=C(Cl)C(=O)[C@@]3(C)OC(=O)C(C(=O)[C@H](C)[C@@H](C)O)=C3C2=CO1	nt	-19.2	37.8	18.9	3.0	32.1*
Cc1nnc2c3ccccc3c(-c3ccc(O)cc3)nn12	-8.6	-1.1	-1.9	2.5	3.4	-3.1
CC(=O)Nc1ccc(/C=N/OCC(=O)Nc2ccc(C)cc2)cc1	-0.4	0.5	3.9	2.8	-4.7	9.8
CC1(C)CC(=O)C2=C(C1)OC(N)=C(C#N)C2c1ccc[nH]1 (stereo not given)	-2.6	-3.1	25.8	7.8	-16.0	33.1*
Cc1ccc(/C=C2/Sc3ccc(C(=O)N4CCN(c5ccccn5)CC4)cc3NC2=O)cc1	nt	-60.6*	-12.5	-5.2	-36.6	-5.6
CCN(CC)c1ccc(/C=c2/sc3nnc(-c4ccccc4C)n3c2=O)cc1	171.6*	-62.6*	-81.6	-69.3	-108.9	-51.7
NC(=Nc1ccc(N)cc1)C(N)=Nc1ccc(N)cc1	3.2	-29.7*	10.6	5.4	5.0	7.0
CCC1C2CN(C(C)=O)CC=C2C(C#N)=C(N)C1(C#N)C#N (stereo not given)	-6.0	-3.7	21.8	13.4	0.6	18.8
O=C(OCc1c(F)cccc1Cl)c1cccc(S(=O)(=O)N2CCOCC2)c1	nt	nt	-13.6	1.8	1.2	-14.2

High-throughput results (PubChem)
